Compounds with a hit are over-represented: about 19% of the library has one in this group of screens.
TDP1 cell noCPT = qHTS for Inhibitors of human tyrosyl-DNA phosphodiesterase 1 (TDP1): qHTS in cells in absence of CPT. DT40 Tdp1-/- hTDP1 cells, no CPT, ATP luminescence, 48 h. Potency, µM (highest dose often 46.2 µM), inactives show at the highest dose activity change, negative = growth inhibition, actives largely listed as inhibitors. actives 15% (n = 420,000); also: potency is read from the fitted curve at half-maximal effect; nearly all actives have a fitted effect of over 55% in size
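No-CPT arm: Tdp1-/-;hTDP1 DT40 cells (400/well) plus compounds, incubated ≥48 hr at 37 °C. Readout CellTiter-Glo luminescence.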
ELG1 DNA repair = inhibitors of ELG1-dependent DNA repair in HEK293T cells | HEK293T ELG1-luciferase reporter, luminescence, 16 h; DNA damage induced by 5-fluorouridine | Potency, µM (series often up to 46.1 µM), for inactives: at the highest dose activity change, negative = inhibition, most hits filed as inhibitors | actives 2.3% (n = 330,000) | AID 504467; also: potency is read from the fitted curve at half-maximal effect; nearly all actives have a fitted effect of over 55% in size
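Cells (2,000 per well) received 5-fluorouridine plus test compound or DMSO and were incubated 16 hr at 37 °C, 5% CO2. Luciferase activity was read by luminescence 30 min after ONE-Glo addition; signal suppression marked inhibition of damage-induced ELG1 function.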
IL1B secr inh = inhibitors of inflammasome signaling (IL-1 beta secretion). THP-1 LPS/ATP IL-1B secretion, AlphaLISA, 16 h; stronger effect = lower value. activity change, % at 57.5 µM. actives 4.7% (n = 360,000); in the data active = activity change below about -50%; inconclusive = mostly about -30% to -49%
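Secreted IL-1B measured by AlphaLISA bead assay after 16 h compound exposure of THP-1 cells; compounds (final up to 57.5 uM) added 1 h before LPS (250 ng/mL) and ATP (1.25 mM) stimulation; lower signal means less secretion.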
DT40 TDP1 CPT = DT40-hTDP1 cell growth loss with CPT; Potency, µM (series often up to 46.2 µM), for the others: at the top dose activity change, negative = growth inhibition, hits mostly inhibitors; chicken DT40 Tdp1-/-;hTDP1 cells + 20 nM CPT, ATP luminescence, 48 h; actives 12% (n = 420,000); AID 686979; also: potency is read from the fitted curve at half-maximal effect; nearly all actives have a fitted effect of over 55% in size
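Chicken DT40 Tdp1-/- cells stably complemented with human TDP1 were seeded at 400 cells/well in medium containing 20 nM camptothecin, exposed to pin-transferred compounds, and grown at 37 °C for at least 48 hr. Viability was read as ATP luminescence.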
HT1080NT lethal = kills 2HG-producing HT-1080-NT fibrosarcoma cells; Potency, µM (highest dose often 46.1 µM), without a hit: at the highest dose activity, negative = less viability, hits mostly cytotoxic; actives 1.6% (n = 360,000); AID 686970; HT-1080-NT fibrosarcoma viability, CellTiter-Glo ATP luminescence, 48 h;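 also: NT is the 2HG producing partner of a matched IDH1 knockdown line; potency is read from the fitted curve at half-maximal effect; 0% = DMSO-treated cells and -100% = media-only wells without cells; nearly all actives have a fitted effect of over 55% in size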
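Read-out is CellTiter-Glo luminescence after 10 minutes at room temperature, following 48 hours' compound treatment of HT-1080-NT cells (750 cells/well, RPMI, 5% FBS, 37 degrees C).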
HT1080 IDH1KD tx = toxicity to HT-1080 IDH1 knockdown cells (counter line). HT-1080 IDH1 knockdown viability, ATP luminescence, 48 h. Potency, µM (highest dose often 46.1 µM), for inactives: top-dose activity, negative = toxicity, hits mostly cytotoxic. actives 2% (n = 360,000);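 also: potency is read from the fitted curve at half-maximal effect; 0% = DMSO wells and -100% = cell-free medium wells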
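Cytotoxicity counter-line: IDH1KD HT-1080, 48 h, CellTiter-Glo. Curves classed by r2, magnitude and activity.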
* = called active by the depositor; ! = a repeat was not active; [ ] = remark or other dose. Unless noted, calls follow the shape of the dose curve; as a rule, active = well fitted curve in the direction sought with a large enough effect; inconclusive = small, poorly fitted or top-dose-only effect, or another doubt; inactive = no such curve, though single readings can be large; an effect the other way counts as inactive or inconclusive. Unless noted, % is scaled to controls: 0 for no effect and ±100 for the full control effect.

CCC(C)(C)C1CCC2(CC1)NC(=O)N(CC(=O)N1CCN(c3ccccc3OC)CC1)C2=O (stereo unspecified) was read as TDP1 cell noCPT 20.6µM*, IL1B secr inh -13.4, DT40 TDP1 CPT 20.6µM*, HT1080NT lethal -3.4% and HT1080 IDH1KD tx -0.7%.
`C=CCN(CC=C)Cc1cc(=O)oc2ccccc12` gave TDP1 cell noCPT inconclusive, IL1B secr inh 1.5, DT40 TDP1 CPT -28.8%, HT1080NT lethal 24.2% and HT1080 IDH1KD tx 14.8%.
CN1CCN(C(=S)c2ccc(OCC(=O)Nc3cccc(C(F)(F)F)c3)cc2)CC1 was read as TDP1 cell noCPT 9.2µM*, ELG1 DNA repair 18.4µM*, IL1B secr inh inconclusive, DT40 TDP1 CPT 20.6µM*, HT1080NT lethal -17.6% and HT1080 IDH1KD tx -20.0%.
`CCCn1c2ccccc2c2nnc(SCC(=O)Nc3cc(C)on3)nc21` gave TDP1 cell noCPT inconclusive, ELG1 DNA repair inconclusive, IL1B secr inh -6.1, DT40 TDP1 CPT -19.1%, HT1080NT lethal -9.1% and HT1080 IDH1KD tx 1.2%.
For O=C1CCN(CCCN2CCC(=O)NC2=S)C(=S)N1 the results were TDP1 cell noCPT 8.0%, IL1B secr inh 3.9, DT40 TDP1 CPT 1.7%, HT1080NT lethal 1.6% and HT1080 IDH1KD tx 4.9%.
Screening CCOC(=O)c1sc(Nc2nc(C)cc(OC)n2)nc1C returned TDP1 cell noCPT 13µM*, ELG1 DNA repair -19.8%, IL1B secr inh 72.4, DT40 TDP1 CPT inconclusive, HT1080NT lethal 15.6% and HT1080 IDH1KD tx 6.1%.
For CCOC(=O)C1=CCN(S(=O)(=O)c2ccccc2F)C1c1ccccc1 (stereo unspecified) the results were TDP1 cell noCPT 16.4µM*, IL1B secr inh 46.6, DT40 TDP1 CPT inconclusive, HT1080NT lethal 8.1% and HT1080 IDH1KD tx 5.5%.
Screening Cc1ccc(-n2c3c(cc(-c4nc(-c5ccc(Cl)cc5)cs4)c2=O)C(=O)CC(C)(C)C3)cc1C returned TDP1 cell noCPT -6.4% and DT40 TDP1 CPT 1.2%.
For CCSc1n[nH]c2nc3c(c(=O)n12)C1(CCCC1)Cc1ccccc1-3 the results were TDP1 cell noCPT inconclusive, ELG1 DNA repair -0.9%, IL1B secr inh 18.3, DT40 TDP1 CPT inconclusive, HT1080NT lethal inconclusive and HT1080 IDH1KD tx -23.6%.
`CCOC(=O)c1[nH]c(C)c(C(=O)OC(C)C(=O)Nc2ncc(Cl)cc2Cl)c1C` (stereo unspecified) gave TDP1 cell noCPT inconclusive, ELG1 DNA repair -17.8%, IL1B secr inh -17.2, DT40 TDP1 CPT 17.8µM*, HT1080NT lethal -23.8% and HT1080 IDH1KD tx -29.1%.
`CC(=O)c1ccc(NS(=O)(=O)c2ccc(N/C=C/C(=O)c3ccc(F)cc3)cc2)cc1` gave TDP1 cell noCPT inconclusive, ELG1 DNA repair inconclusive, IL1B secr inh 21.1, DT40 TDP1 CPT inconclusive, HT1080NT lethal -17.8% and HT1080 IDH1KD tx -10.4%.
For CN(C)CCCNC(=O)C(=O)NCC(c1ccc2c(c1)OCO2)N1CCOCC1 (stereo unspecified) the results were TDP1 cell noCPT -21.1% and DT40 TDP1 CPT 6.1%.
Screening COC(=O)c1ccccc1NC(=O)Cn1cnc2cc(C)c(C)cc21 returned TDP1 cell noCPT 23.1µM*, ELG1 DNA repair inconclusive, IL1B secr inh 30.2, DT40 TDP1 CPT 14.6µM*, HT1080NT lethal 1.5% and HT1080 IDH1KD tx -22.6%.
Screening CS(=O)(=O)N1CCC2(CCCN(Cc3ccc(C#N)cc3)C2)CC1 returned TDP1 cell noCPT -16.4% and DT40 TDP1 CPT -3.4%.
CC#CCN1c2ccccc2[C@]23C[C@@H](C(=O)OC)N(C(=O)c4ccc(Br)cc4)C2=NC(C(=O)OC)=C(C(=O)OC)[C@H]13 was read as TDP1 cell noCPT 18.4µM*, IL1B secr inh -5.9, DT40 TDP1 CPT 20.6µM*, HT1080NT lethal -13.8% and HT1080 IDH1KD tx -9.4%.
CCN(CC(O)COCc1ccc(Cl)cc1)C1CCCCC1 (stereo unspecified) was read as TDP1 cell noCPT inconclusive, ELG1 DNA repair -15.1%, IL1B secr inh -19.0, DT40 TDP1 CPT 3.1%, HT1080NT lethal -19.1% and HT1080 IDH1KD tx -12.1%.
For CCCn1c(C)cc(C(=O)COc2ccc(S(=O)(=O)N(CC)CC)cc2[N+](=O)[O-])c1C the results were TDP1 cell noCPT 23.1µM*, ELG1 DNA repair 16.4µM*, IL1B secr inh -28.0, DT40 TDP1 CPT 20.6µM*, HT1080NT lethal -0.7% and HT1080 IDH1KD tx -14.7%.
CCOC(=O)c1noc2ncnc(N3CCC(C)CC3)c12 was read as TDP1 cell noCPT -28.8% and DT40 TDP1 CPT inconclusive.
Screening COc1ccc(N2CC(O)=C(c3nc(-c4ccccc4)cs3)C2=N)cc1 returned TDP1 cell noCPT 20.6µM*, ELG1 DNA repair -7.8%, IL1B secr inh 37.9, DT40 TDP1 CPT inconclusive, HT1080NT lethal -11.0% and HT1080 IDH1KD tx -21.3%.
CCCCN1Cc2c(nc3cc(-c4ccco4)[nH]n3c2=O)C1=O was read as TDP1 cell noCPT -4.1%, ELG1 DNA repair 14.8%, IL1B secr inh 24.9, DT40 TDP1 CPT -1.5%, HT1080NT lethal 1.2% and HT1080 IDH1KD tx 18.6%.
Screening Cc1ccc(S(=O)(=O)N2CCN(C(=O)[C@H](Cc3ccccc3)NC(=O)c3ccco3)CC2)cc1 returned TDP1 cell noCPT inconclusive, IL1B secr inh 11.2, DT40 TDP1 CPT inconclusive, HT1080NT lethal -1.4% and HT1080 IDH1KD tx 3.2%.
O=C(CSc1ncnc2scc(-c3ccccc3)c12)N1CCN(c2ccccc2F)CC1 was read as TDP1 cell noCPT 18.4µM*, ELG1 DNA repair inconclusive, IL1B secr inh -0.7, DT40 TDP1 CPT inconclusive, HT1080NT lethal 10.8% and HT1080 IDH1KD tx 7.6%.
For Cc1cccc(NC(=S)N/C(=N/S(=O)(=O)c2ccccc2)c2ccccc2)c1 the results were TDP1 cell noCPT inconclusive, ELG1 DNA repair inconclusive, IL1B secr inh -0.4, DT40 TDP1 CPT -1.7%, HT1080NT lethal -6.2% and HT1080 IDH1KD tx 14.7%.
For CCOc1ccccc1CN1CCN(Cc2c[nH]c3ccccc23)CC1CCO (stereo unspecified) the results were TDP1 cell noCPT 16.4µM*, ELG1 DNA repair -9.2%, IL1B secr inh -4.6, DT40 TDP1 CPT 9.2µM*, HT1080NT lethal -28.7% and HT1080 IDH1KD tx -25.0%.
For COc1ccccc1CN1CC2(CCN(C(=O)c3cnccn3)CC2)C1 the results were TDP1 cell noCPT 0.2% and DT40 TDP1 CPT -4.0%.
